This note sets out measurements from ChEMBL document CHEMBL4513149, “CO-ADD screening of MMV (CH) - MMV compounds” (2021).

What is called Inhibition is the change of the read-out against control, counted positive when it falls.

Entries with a potency or affinity are not part of this list.

The test system of this assay is Klebsiella pneumoniae. As to conditions: Concentration 20 uM; ASSAY_TEST Inhibition of Bacterial Growth; detection method Absorption (OD600); MEDIA CAMHB; plate type 384well; NBS; CORNING #3640; time 18 hr.
For `NS(=O)(=O)c1cccc(-c2ccc3ncc(N4CCOCC4)nc3c2)c1`, the Inhibition is recorded as 17.56%.

`Nc1ccc(C(=O)Nc2ccc(-c3nc4ccccc4o3)cc2)cc1`: the Inhibition came to 7.66%.

Consider `O=C(C1CCCCC1)N1CC(=O)N2CCc3ccccc3C2C1` (stereo unspecified) [PRAZIQUANTEL], for which the Inhibition is given as 12.46%.

With `c1ccc(Oc2ccc(-c3cc(C4CCOCC4)[nH]n3)cc2)cc1`, the Inhibition stood at 16.38%.

Regarding `c1ccc(Oc2ccc(-c3cc(CN4CCOCC4)[nH]n3)cc2)cc1`, the Inhibition amounted to 7.99%.

For `c1ccc(Oc2ccc(-c3cncc(-c4ccc5[nH]ccc5c4)n3)cc2)cc1`, the Inhibition is on record as 5.9%.

Consider `CCOC(=O)c1c(NC(=O)c2c(F)c(F)c(F)c(F)c2F)sc(C(N)=O)c1C`, for which the Inhibition came to 11.9%.

As for `O=C(Nc1cccc(Cl)c1)c1cnc(N2CCN(c3ccncc3)CC2)c(Cl)c1`, the Inhibition is on record as 13.15%.

Regarding `CC(C)(C)n1nc(-c2ccccc2)c2c(N)ncnc21`, the Inhibition is 1.67%.

As for `CNc1nnc(Sc2cnn(-c3ccccc3)c(=O)c2Cl)s1`, the Inhibition is listed as 0.48%.

Take `COc1cc(C(F)(F)F)nc2ccc(C)c(N)c12`: the Inhibition is recorded as 11.25%.

Take `CN1CCN(S(=O)(=O)c2ccc(-c3ccc4c(Nc5ccc6nn[nH]c6c5)ccnc4c3)cc2)CC1`: the Inhibition amounted to 5.15%.

`O=C(NCc1nnc2n1CCCCC2)c1ccc(-c2ccc(F)cc2)o1`: the Inhibition is given as 6.05%.

With `Cc1cc(C)cc(COc2ccc3c(C)c(CCC(=O)O)c(=O)oc3c2C)c1`, the Inhibition is recorded as 9.77%.

Regarding `COc1cc(-c2cc(-c3ccc(S(C)(=O)=O)cc3)cnc2N)ccc1O`, the Inhibition is on record as 7.56%.

Regarding `CC(C)(C(=O)Nc1ccc(F)cc1)n1cc(-c2ccccc2F)cn1`, the Inhibition was 12.71%.

For `COC(=O)C1=C(C)NC(C)=C(C(=O)OC(C)C)C1c1cccc2nonc12` (stereo unspecified) [ISRADIPINE], the Inhibition is reported as 6.29%.

In the case of `Cc1cc(OCC(=O)NCc2ccccc2)c2cc(Br)ccc2n1`, the Inhibition amounted to 6.14%.

Turning to `COc1cccc(CC(=O)N2CCC(n3c(C)nc4ccc(F)cc43)CC2)c1`, the Inhibition came out at 12.2%.

Take `CC(Oc1cccc(Cl)c1)C(=O)Nc1ccc2oc(-c3ccncc3)nc2c1` (stereo unspecified): the Inhibition is on record as 9.56%.

For the molecule `O=[N+]([O-])c1cn2c(n1)OC[C@@H](OCc1ccc(OC(F)(F)F)cc1)C2` [PRETOMANID], the Inhibition was found to be 14.31%.

As to `COc1nc2ccc(Br)cc2cc1[C@@H](c1ccccc1)[C@@](O)(CCN(C)C)c1cccc2ccccc12.O=C(O)C(F)(F)F`, the Inhibition was found to be 17.53%.

With `Cc1cc2nc(NC(=O)C(C)(C)C)nc(Cl)c2n1Cc1ccc(Cl)cc1`, the Inhibition is on record as 1.22%.

With `O=C(C1CCN(c2nnc(-n3cccc3)s2)CC1)N1CCC(Cc2ccccc2)CC1`, the Inhibition was 11.79%.

`Cc1cc(Nc2ccncc2)n2nc(C)c(-c3ccccc3Cl)c2n1`: the Inhibition was 15.32%.

Turning to `Cl.O[C@@H](c1cc(C(F)(F)F)nc2c(C(F)(F)F)cccc12)[C@H]1CCCCN1`, the Inhibition is given as -6.56%.

Regarding `COc1ccc(-c2cnc3cnc(-c4cccc(OC(C)C)c4)cn23)cc1`, the Inhibition is 4.82%.

On to `COc1ccc2nc(C)cc(OCC(=O)NCc3ccccc3)c2c1`, for which the Inhibition worked out at 19.56%.

As for `Cc1ccc2nc(C)c(-c3ccn(Cc4ccccc4)n3)n2c1`, the Inhibition is reported as 14.88%.

For `Nc1cccnc1Nc1ccc(Cl)cc1`, the Inhibition was 2.25%.

As for `Nc1ncc(-c2ccc(C(F)(F)F)nc2)cc1-c1ccc(C(F)(F)F)nc1`, the Inhibition is -7.95%.

Take `Clc1ccc(CN2CCN(C3=NCCN3)CC2)cc1Cl`: the Inhibition is listed as 16.63%.

`Cc1cc(NC(=O)c2ccc(S(=O)(=O)N(Cc3ccccc3)C(C)C)cc2)no1`: the Inhibition is recorded as 8.9%.

On to `Cc1cnc(N2CCN[C@@H](Cc3ccccc3)C2)nc1Oc1ccc(-n2ccnc2)cc1.Cl`, for which the Inhibition is on record as 8.14%.

Turning to `O=C(Nc1nc(-c2ccccn2)cs1)C1CC1c1ccccc1F` (stereo unspecified), the Inhibition was 21.19%.

Regarding `O=C(CN1CCOCC1)Nc1ccc2ncnc(Nc3ccc(OCc4cccc(F)c4)c(Cl)c3)c2c1`, the Inhibition is 11.31%.
